From PubChem BioAssay (NCATS)
Records with an inconclusive call do not appear. Calls of active or inactive are those of the source. The call rests on the fitted dose curve; in most records, active means well fitted cell-killing curve with a large enough effect; inconclusive means small, poorly fitted or top-dose-only effect, or effect the other way; inactive means no such curve, though single readings can be large or run the other way.
Potency means the concentration at half of the fitted maximal effect.

Test: Quantitative High-Throughput drug screen in 47 multiple myeloma cell lines against the NCATS MIPE library collection: KMS11_JCRBsus cell viability assay (AID 1919873); further: nearly all actives have a fitted effect of over 50% in size
Conditions: KMS11 myeloma viability, CellTiter-Glo ATP luminescence, 48 h; series mostly up to 45.8 µM; viability (% of control): at the top concentration
Outline: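 Viability after 48 h drug exposure was measured as ATP-dependent luminescence. Cells, 500 per well, sat at 37 °C under 5% CO2; DMSO wells set 100%, media-only wells 0%.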
For `O=C(O)c1ccc(-c2cc3cccnc3c(-c3ccc4nonc4c3)n2)cc1`, the Potency was 26.4 µM (active). For `CC(C)C(=O)Nc1ncc(-c2cc(C(F)F)nn2-c2c(Cl)cccc2Cl)s1`, the Potency was 11.8 µM (active). For `CC(=O)O[C@]1(C(C)=O)CC[C@@H]2[C@@H]3C[C@H](C)C4=CC(=O)CC[C@]4(C)[C@H]3CC[C@@]21C`, the Potency was 20.9 µM (active). In the case of `CC=CCC=CCCC(=O)[C@H]1O[C@@H]1C(N)=O`, the Potency is reported as 20.9 µM (active). In the case of `Nc1ncnc2c1ncn2[C@@H]1O[C@H](CO)C[C@@H]1O`, the Potency is reported as 37.2 µM (active). With `c1ccc2c(Cc3c[nH]c4ccccc34)c[nH]c2c1` the Potency was 23.5 µM (active). With `CC(C)(C)Cn1c(N)nc2ccc(-c3[nH]c(C(C)(C)C)nc3-c3ccc(F)cc3)nc21` the “viability (% of control)” value was 2.1% (inactive). In the case of `NC(=O)c1ccc2nc(-c3ccc(Oc4ccc(Cl)cc4)cc3)[nH]c2c1`, the Potency is reported as 11.8 µM (active). For `O=c1cc(-c2cccc3c2Sc2ccccc2S3)oc(N2CCOCC2)c1`, the Potency was 20.9 µM (active). In the case of `Cc1ccc(/C=N/NC(=O)c2ccccc2Oc2ccccc2)o1`, the Potency is reported as 9.35 µM (active). In the case of `Clc1ccc(CCC(Cn2ccnc2)Sc2c(Cl)cccc2Cl)cc1` (stereo not given), the Potency is reported as 20.9 µM (active). In the case of `CC1(C)S[C@H]2[C@H](NC(=O)[C@@H](N)c3ccc(O)cc3)C(=O)N2[C@@H]1C(=O)O`, the Potency is reported as 18.7 µM (active). In the case of `CCNc1cc(NC2CCC(O)CC2)nc(Nc2ccc3c(ccn3Cc3ccccc3)c2)n1` (stereo not given), the Potency is reported as 20.9 µM (active). In the case of `C[N+](C)(C)CC(=O)O`, the “viability (% of control)” value is reported as 120% (inactive). In the case of `COc1ccc(-c2nc(N3CCOCC3)c3sc(CN(C)c4ncc(C(=O)NO)cn4)cc3n2)cn1`, the “viability (% of control)” value is reported as -0.217% (inactive).
